Source: paper PMC5540273 (PLoS ONE, 2017)

Legend:
Settings in all cases: concentration: 1 μM, replicates: in singlicate; n = 1
[1] = tested on: CSNK1A1
[2] = tested on: CSNK1D
[3] = tested on: CSNK1E
[4] = tested on: CSNK1G1
[5] = tested on: CSNK1G2
[6] = tested on: CSNK1G3
[7] = tested on: CSNK2A1
[8] = tested on: CSNK2A2
[9] = tested on: T1, CTK
T1 construct: gene MATK

[10] = tested on: DAPK1
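Further: KINOMEscan kinase panel screen.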

## COc1cc2ncn(-c3cc(OCC4CCCO4)c(C(N)=O)s3)c2cc1OC (centres unmarked) [GSK204607]
[1]
  %Inh: 0%
[2]
  %Inh: 8%
[3]
  %Inh: 17%
[4]
  %Inh: 1%
[5]
  %Inh: 0%
[6]
  %Inh: 26%
[7]
  %Inh: 8%
[8]
  %Inh: 9%
[9]
  %Inh: 0%
[10]
  %Inh: 29%

## O=C(Nc1ccc2c(c1)OCO2)NC1CCN(c2ccnc(Nc3ccc(F)cc3)n2)C1 (centres unmarked) [GSK1379724]
[1]
  %Inh: 0%
[2]
  %Inh: 21%
[3]
  %Inh: 0%
[4]
  %Inh: 0%
[5]
  %Inh: 0%
[6]
  %Inh: 8%
[7]
  %Inh: 0%
[8]
  %Inh: 0%
[9]
  %Inh: 0%
[10]
  %Inh: 0%

## COc1cccc(-c2cc(-c3c[nH]nc3-c3ccccn3)ccn2)c1 [GW680338]
[1]
  %Inh: 31%
[2]
  %Inh: 25%
[3]
  %Inh: 23%
[4]
  %Inh: 1%
[5]
  %Inh: 3%
[6]
  %Inh: 10%
[7]
  %Inh: 4%
[8]
  %Inh: 11%
[9]
  %Inh: 0%
[10]
  %Inh: 0%

## Cl.Oc1ccc(-c2nc(-c3ccccc3)[nH]c2-c2ccncc2)cc1 [SB-428218]
[1]
  %Inh: 0%
[2]
  %Inh: 37%
[3]
  %Inh: 28%
[4]
  %Inh: 18%
[5]
  %Inh: 0%
[6]
  %Inh: 0%
[7]
  %Inh: 0%
[8]
  %Inh: 0%
[9]
  %Inh: 0%
[10]
  %Inh: 3%

## Cc1cccc(-c2nc(Nc3ccncc3)c3ccccc3n2)n1 [GW855857]
[1]
  %Inh: 46%
[2]
  %Inh: 73%
[3]
  %Inh: 77%
[4]
  %Inh: 0%
[5]
  %Inh: 20%
[6]
  %Inh: 12%
[7]
  %Inh: 0%
[8]
  %Inh: 0%
[9]
  %Inh: 0%
[10]
  %Inh: 0%

## Cc1cc(-c2ccc3c(c2)CC[C@@H](N[C@@H](C)c2ccccc2)C3)cnc1N.Cl [GW412617]
[1]
  %Inh: 6%
[2]
  %Inh: 35%
[3]
  %Inh: 12%
[4]
  %Inh: 11%
[5]
  %Inh: 0%
[6]
  %Inh: 8%
[7]
  %Inh: 2%
[8]
  %Inh: 10%
[9]
  %Inh: 13%
[10]
  %Inh: 10%

## Nc1ncnc2[nH]c(-c3ccccc3)nc12 [AH5015]
[1]
  %Inh: 0%
[2]
  %Inh: 21%
[3]
  %Inh: 14%
[4]
  %Inh: 11%
[5]
  %Inh: 0%
[6]
  %Inh: 9%
[7]
  %Inh: 29%
[8]
  %Inh: 100%
[9]
  %Inh: 5%
[10]
  %Inh: 4%

## Cc1ccc(-c2cc(-c3c[nH]nc3-c3ccccn3)ccn2)cc1 [GW684088]
[1]
  %Inh: 21%
[2]
  %Inh: 26%
[3]
  %Inh: 18%
[4]
  %Inh: 10%
[5]
  %Inh: 22%
[6]
  %Inh: 24%
[7]
  %Inh: 0%
[8]
  %Inh: 0%
[9]
  %Inh: 0%
[10]
  %Inh: 11%

## Cc1ccc(NC(=O)Nc2cccc(Cl)c2)cc1-c1ccc(C(=O)Nc2ccncc2)cc1 [GSK1398468]
[1]
  %Inh: 0%
[2]
  %Inh: 57%
[3]
  %Inh: 19%
[4]
  %Inh: 2%
[5]
  %Inh: 0%
[6]
  %Inh: 25%
[7]
  %Inh: 0%
[8]
  %Inh: 0%
[9]
  %Inh: 0%
[10]
  %Inh: 3%

## CCn1c(-c2ccccn2)nc2cnccc21 [SB-736398]
[1]
  %Inh: 0%
[2]
  %Inh: 0%
[3]
  %Inh: 4%
[4]
  %Inh: 0%
[5]
  %Inh: 0%
[6]
  %Inh: 0%
[7]
  %Inh: 0%
[8]
  %Inh: 0%
[9]
  %Inh: 0%
[10]
  %Inh: 0%

## CCCc1ccc(S(=O)(=O)NC2CCN(c3ccnc(Nc4ccc(F)cc4)n3)C2)cc1 (centres unmarked) [GSK1379715]
[1]
  %Inh: 0%
[2]
  %Inh: 0%
[3]
  %Inh: 25%
[4]
  %Inh: 2%
[5]
  %Inh: 0%
[6]
  %Inh: 2%
[7]
  %Inh: 0%
[8]
  %Inh: 0%
[9]
  %Inh: 0%
[10]
  %Inh: 0%

## Nc1nc(-c2nccs2)c(-c2ccnc3ccccc23)s1 [GW693542]
[1]
  %Inh: 40%
[2]
  %Inh: 58%
[3]
  %Inh: 41%
[4]
  %Inh: 9%
[5]
  %Inh: 0%
[6]
  %Inh: 24%
[7]
  %Inh: 0%
[8]
  %Inh: 2%
[9]
  %Inh: 0%
[10]
  %Inh: 0%

## COC(=O)c1c(-c2ccccc2)c2cc(C(=O)O)ccc2c(=O)n1Cc1ccccc1
[1]
  %Inh: 0%
[2]
  %Inh: 7%
[3]
  %Inh: 0%
[4]
  %Inh: 0%
[5]
  %Inh: 0%
[6]
  %Inh: 0%
[7]
  %Inh: 0%
[8]
  %Inh: 0%
[9]
  %Inh: 0%
[10]
  %Inh: 0%

## CS(=O)(=O)c1ccc(-c2nc3n(c2-c2ccncc2)CCC3)cc1 [SKF-105942]
[1]
  %Inh: 0%
[2]
  %Inh: 6%
[3]
  %Inh: 22%
[4]
  %Inh: 4%
[5]
  %Inh: 0%
[6]
  %Inh: 2%
[7]
  %Inh: 0%
[8]
  %Inh: 9%
[9]
  %Inh: 0%
[10]
  %Inh: 0%

## COc1ccccc1CNC(=O)c1cc(C(=O)c2ccccc2C)c[nH]1 [GSK364507]
[1]
  %Inh: 0%
[2]
  %Inh: 28%
[3]
  %Inh: 20%
[4]
  %Inh: 15%
[5]
  %Inh: 0%
[6]
  %Inh: 9%
[7]
  %Inh: 0%
[8]
  %Inh: 100%
[9]
  %Inh: 0%
[10]
  %Inh: 0%

## Cn1ccc2ncnc(Oc3cccc(C(=O)Nc4ccccc4)c3)c21
[1]
  %Inh: 0%
[2]
  %Inh: 0%
[3]
  %Inh: 1%
[4]
  %Inh: 0%
[5]
  %Inh: 0%
[6]
  %Inh: 2%
[7]
  %Inh: 25%
[8]
  %Inh: 11%
[9]
  %Inh: 17%
[10]
  %Inh: 20%

## Cc1c(Cn2ccn3c(=O)cc(N4CCOCC4)nc23)cccc1C(F)(F)F [GSK2289044]
[1]
  %Inh: 33%
[2]
  %Inh: 6%
[3]
  %Inh: 25%
[4]
  %Inh: 19%
[5]
  %Inh: 5%
[6]
  %Inh: 18%
[7]
  %Inh: 0%
[8]
  %Inh: 3%
[9]
  %Inh: 0%
[10]
  %Inh: 13%

## Cc1cccc(-c2nc(Nc3ccc4[nH]ncc4c3)c3ccccc3n2)n1 [GW857175]
[1]
  %Inh: 0%
[2]
  %Inh: 28%
[3]
  %Inh: 28%
[4]
  %Inh: 15%
[5]
  %Inh: 0%
[6]
  %Inh: 18%
[7]
  %Inh: 94%
[9]
  %Inh: 18%
[10]
  %Inh: 10%
